{"source": "PubChem BioAssay (NCI)", "note": "About 83,000 compounds went through this panel and 20% of them were active in at least one assay; those are over-represented in the sample as a whole.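 Treatment: one concentration, 48 hours, 96-well format. Scoring: percent growth, with anything below 10 considered active.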 Unmarked numbers belong to inactive results. The source made the active and inactive calls.", "data": [{"tested_on": "HL-60(TB) leukemia", "test": "NCI-60 one-dose screen, 48 h (100 = growth as untreated, 0 = no growth, -100 = all killed)", "conditions": "10 µM unless noted", "values": [{"smiles": "CC1=C(C)C(=O)OC([C@](C)(O)[C@]2(O)CC[C@@]3(O)[C@@H]4C[C@H]5O[C@]56CC=CC(=O)[C@]6(C)[C@H]4CC[C@]23COC(=O)c2ccc(C)o2)C1", "note": "(some centres undefined)", "growth": "-22.6% (active)"}, {"smiles": "Cc1ccccc1NC(=O)c1sc2nc(C)c(C(C)O)cc2c1N", "note": "(centres undefined)", "growth": "-14.8% (active)"}, {"smiles": "CN1CCN(Cc2ccc(NC(=O)c3ccc(C(C)(C)C)c(C#Cc4cnc5cccnn45)c3)cc2C(F)(F)F)CC1", "growth": "-17.4% (active)"}, {"smiles": "COc1ccc(-c2nc(-c3nc4ccc(C)cc4[nH]3)c3ccccn23)cc1", "growth": "30.5%"}, {"smiles": "COc1cc(/C=C/C(=O)c2cc(OC)c(OC)c(OC)c2)ccc1Oc1nc2c(c(=O)n(C)c(=O)n2C)n1C", "growth": "-13.1% (active)"}, {"smiles": "Cc1ccc(/C=C2\\C(=O)N(C)c3ccc(S(=O)(=O)Nc4ccc(C(C)(C)C)cc4)cc32)s1", "growth": "93.1%"}, {"smiles": "Fc1ccc2nc3c(cc2c1)CSc1nnc(-c2ccc[nH]c2=S)n1N3", "growth": "106%"}, {"smiles": "Cc1ccccc1OC(=O)c1cccc(Cl)c1", "growth": "60.4%"}, {"smiles": "N=C(N)c1ccc(-c2ccc(-c3cccs3)s2)s1", "growth": "-62% (active)"}, {"smiles": "O=C1Nc2c(ccc(Cl)c2Cl)/C1=C/c1ccc([N+](=O)[O-])cc1", "growth": "74.1%"}, {"smiles": "C=CCc1cc(Nc2c3ccc(Cl)cc3nc3ccc(OC)cc23)cc(CN(CC)CC)c1O", "growth": "-17% (active)"}, {"smiles": "CCCCC[C@@H]1Cc2cc(O)c(C(=O)O)c3c2[C@H](C[C@@]2(CCCO2)O3)O1", "growth": "86.5%"}, {"smiles": "CCOc1ccc(C(=O)NCC(C)C)cc1", "growth": "94.9%"}, {"smiles": "COc1ccc(OC)c(NC(=O)c2sc3nc4c(cc3c2N)C(=O)CCC4)c1", "growth": "88.4%"}]}]}
